SMARCA2 act: activators of SMARCA2 function; AID 652017; 1% of 370,000 active; MG213 cells, MMTV-luciferase reporter, dexamethasone, overnight; activation, % at 9.1 µM; in the data active means activation above about 7.8%;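 further: 0% = vehicle wells and 100% = reference activator wells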
bovine MsrA act: activates bovine MsrA enzyme. AID 602163. 0.3% of 360,000 active. activation, % at 10.6 µM. purified bovine MsrA, absorbance read-out; in the data active means activation above about 7.5%;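 further: 0% = vehicle and 100% = reference activator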
MsrA inhibitor: bovine MsrA inhibition. purified bovine MsrA, absorbance read-out. inhibition, % at 15.5 µM. 0.75% of 360,000 active. AID 651718; in the data active means inhibition above about 4.5%;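 further: 0% = vehicle wells with enzyme and 100% = reference inhibitor wells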
KLK7 zymogen act: proKLK7 (human) activation, primary screen; 0.9% of 370,000 active; purified proKLK7, EDANS-DABCYL substrate fluorescence; 100% is mature enzyme control, 0% vehicle; P49862; AID 652039; activation, % at 7 µM;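 active means activation above the mean of all tested compounds plus 3 SD, computed per campaign excluding outliers beyond control limits, cut at about 13% in these data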
Target sequence (P49862 whole entry, looked up): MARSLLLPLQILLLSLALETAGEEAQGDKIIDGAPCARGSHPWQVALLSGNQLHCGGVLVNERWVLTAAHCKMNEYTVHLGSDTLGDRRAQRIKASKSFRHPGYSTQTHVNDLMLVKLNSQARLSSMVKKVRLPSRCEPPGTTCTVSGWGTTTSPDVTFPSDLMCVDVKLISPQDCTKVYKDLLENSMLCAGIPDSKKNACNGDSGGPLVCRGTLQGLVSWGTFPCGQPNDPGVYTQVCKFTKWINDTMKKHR
KLK7 act conf: confirmation of human kallikrein-7 zymogen activators; shares compounds with KLK7 zymogen act; purified proKLK7, EDANS-DABCYL substrate fluorescence; scaled: vehicle 0, mature enzyme 100; activation, % at 7 µM; 68% of 3,200 active; AID 686949;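 active means activation, as change over the incubation, above the mean of all tested compounds plus 3 SD, cut at about 13% in these data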
EDANS interfere: optically interferes with EDANS-DABCYL signal, flagging KLK7 hits | 80% of 3,200 active | shares compounds with KLK7 zymogen act | EDANS-DABCYL substrate fluorescence interference, no enzyme, 4 h; solvent 0%, active enzyme control 100% | activation, % at 7 µM;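 active means activation above the all-compound mean plus 3 SD, ignoring values outside control-based bounds, cut at about 4.8% in these data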;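 further: value is the 4 h activation minus the activation read at time zero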
EDANS interf: optically interferes with EDANS-DABCYL fluorescence, kallikrein-7 activator counter-screen; EDANS-DABCYL peptide fluorescence interference, no enzyme; AID 720493; 20% of 250 active; EC50, µM; shares compounds with KLK7 zymogen act;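 active means compounds that raise the fluorescence signal in this interference counterscreen, with EC50 at or below 10 µM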;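 further: intact quenched peptide substrate alone read at 355 nm excitation and 520 nm emission; signal is fluorescence gain from T0 to T4 after four hours at room temperature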
Starred values were filed as active, the others as inactive; i = inactive; x = no result given. The list is not random: actives were taken first. Their share in the collection is about 2.8%.

SMILES	SMARCA2 act	bovine MsrA act	MsrA inhibitor	KLK7 zymogen act	KLK7 act conf	EDANS interfere	others
CCCCCCCCN1C(=O)[C@@H](CC(=O)NCCC(C)C)C[C@@]2(C(=O)OC)C1=C[C@H](C(C)C)O[C@@H]2C1CC1	-0.3	x	x	-0.3	x	x
Cc1cc(NC(=O)COC(=O)CCNS(=O)(=O)c2cccc(C(F)(F)F)c2)no1	-3.6	-3.4	-1.0	0.4	x	x
CCn1cc(CNC(=O)CSc2nc(-c3ccc(OC)c(OC)c3)cc(C(F)(F)F)n2)c(C)n1	-0.3	-11.6	1.9	20.6*	3.7	8.2*
Cc1oc2c(C)c3oc(=O)c(CCC(=O)NCCCn4ccnc4)c(C)c3cc2c1C	-0.4	-2.0	0.4	-0.6	x	x
COc1ccc(COc2cc(-c3cccc(OC)c3)nc3ccc(N)cc23)cc1	1.5	-1.4	0.7	58.8*	-39.4	-47.0
COc1ccc2oc(=O)c(-c3nc4ccccc4o3)cc2c1	6.8	-2.3	2.6	-6.5	x	x
O=C1NC[C@H](CCCCN2C[C@H](Cc3ccccc3)N(CCC3CCCCC3)C(=O)C2=O)N(CC2CCCCC2)C1=O	4.2	0.1	-0.4	-0.5	x	x
COc1ccc(-c2cn3cccnc3n2)cc1NS(=O)(=O)c1ccccc1	0.7	-3.1	2.6	16.3*	4.3	5.2*
Cc1cccn2c(=O)c3cc(C(=O)NCC4CCCO4)c(=N)n(CC4CCCO4)c3nc12 (stereo not given)	-2.3	-3.3	0.6	145.1*	32.9*	42.1*
CC(=O)N1CCN(C2=NC(=O)N(c3ccc(Br)cc3)C(=O)C2)CC1	-4.1	x	x	-0.1	x	x
COc1ccc(NC(=O)COC(=O)c2c(NC(C)=O)sc(C)c2C)cc1	2.0	-6.7	0.3	25.9*	-0.8	-1.0
O=C(c1nc2nc(-c3cccs3)cc(C(F)(F)F)n2n1)N1CCN(Cc2ccccc2)CC1	-2.4	-6.0	4.0	26.4*	-5.4	-9.3
CCCCN(C)Cc1c(O)ccc2c(=O)c(-c3ccccc3OC)coc12	-1.4	0.4	1.7	55.9*	65.9*	74.2*
COC(=O)c1scc2c(=O)cc(C(F)(F)F)[nH]c12	-0.9	-3.6	1.1	59.5*	76.1*	82.8*
CN(Cc1ccccc1)S(=O)(=O)c1ccc2[nH]c(=O)oc2c1	-2.1	-1.3	-1.6	-0.2	x	x
CC(C)OC(=O)CC(=O)CSc1nc2c(cc1C#N)CCC2	-1.2	-2.8	-0.1	21.8*	89.8*	92.1*
Cc1ccc(NC(=O)c2ccc(C)c(NC3=NC4CS(=O)(=O)CC4S3)c2)cc1C (stereo not given)	-3.4	-1.5	1.0	0.6	x	x
N#C/C(=N\Nc1ccccc1)C(=N)N1CCCCC1	4.5	-4.5	3.0	0.2	x	x
COc1cccc(Oc2coc3c(CN4CCOCC4)c(O)ccc3c2=O)c1	-1.2	-13.8	1.8	180.9*	63.9*	61.3*
Cc1cc(=O)oc2c3c(cc(OCC(=O)N[C@@H](CC(C)C)C(=O)O)c12)OC(C)(C)CC3	-0.2	-0.4	0.0	-6.6	x	x
C[C@H](O)[C@@H]1C(=O)N2CCc3c([nH]c4ccccc34)[C@@H]2C[C@@H]1N(C)C(=O)Nc1ccccc1	0.1	-2.1	-0.1	26.5*	6.3	6.5*
NC(=O)c1ccsc1NC(=O)COC(=O)c1cc(Cl)ccc1O	-0.4	-2.4	2.2	75.5*	89.9*	91.3*
Cc1cccc(Cn2cc(CN3CC(N(C)CCCOC(=O)c4cc5ccccc5o4)CS3(=O)=O)nn2)c1 (stereo not given)	0.1	x	x	0.6	x	x
CCCN1C(=O)c2ccccc2NC1c1ccc(O)c(OCC)c1 (stereo not given)	-0.9	-0.1	1.1	14.1*	10.4	6.7*
CCc1nc2ccc(C(=O)Nc3cccc(OCC(=O)N(C)C)c3)cn2c1N(C)C(=O)c1cccc(OC)c1	-1.2	-3.0	-0.8	0.8	x	x
SMILES	SMARCA2 act	bovine MsrA act	MsrA inhibitor	KLK7 zymogen act	KLK7 act conf	EDANS interfere	others
COc1ccc(C2c3ccccc3NC3C2C(=O)N(Cc2ccc(OC)cc2OC)[C@H]3Cc2ccccc2)cc1 (stereo not given in full)	-3.2	x	x	-0.4	x	x
CC(C)(C)CC(=O)Nc1cccc(-c2cn3cccnc3n2)c1	3.6	-3.8	4.3	24.6*	15.7*	18.6*
Cc1cc(Br)c2c(c1)[C@](O)(c1cn(C)c3ccccc13)C(=O)N2C	-4.3	x	-0.8	0.8	x	x
NNC(=O)c1ccc(Cn2cc(Cl)cn2)o1	-0.7	-6.0	-0.8	-0.4	x	x
O=C(OCC(=O)N1CCCC1=O)c1cc(Cl)ccc1O	-0.5	-1.2	0.9	32.4*	31.5*	32.1*
O=c1[nH]c(Nc2ccccn2)cc2ccccc12	7.4	-2.6	0.6	21.5*	21.4*	20.8*
CC(C)(C)N(NC(=O)NCCCl)C(=O)c1ccccc1Cl	3.7	x	x	0.5	x	x
Cc1cc(=O)oc2c3c4c(cc12)OCCN4CCC3	0.5	-2.6	1.9	69.6*	66.7*	63.9*
CC1CCC(CC(=O)O)(C(=O)O)CC1 (stereo not given)	-0.1	-3.9	0.4	-0.5	x	x
COc1cc(N(C)C)ccc1C=c1c2ccccc2n2c1cc(-c1ccccc1)[n+]2C	-10.3	3.8	0.5	1.7	x	x
COc1ccc(C(=O)NC23CC4CC(CC(C4)C2)C3)cc1OC	2.5	0.8	-1.0	0.5	x	x
N#Cc1ccccc1NC(=S)NC(=O)c1cccs1	2.6	-1.8	1.0	14.4*	13.9*	16.3*
CSc1ccc(/C=C/C(=O)c2ccc(O)cc2)cc1	0.0	-4.5	3.4	28.0*	2.0	2.0
O=C(Nc1ccccc1Oc1ccccc1)NC1CCCCN(Cc2cccc(Cl)c2)C1=O (stereo not given)	-1.4	x	x	0.5	x	x
CC(C)OC(=O)CC(=O)CSc1nc2c(cc1C#N)CCCCCC2	-0.1	-3.1	1.4	17.9*	70.1*	76.8*
CC1CN(C(=O)COC(=O)c2cc3ccccc3cc2O)CC(C)O1 (stereo not given)	-0.7	-1.5	1.7	14.5*	17.2*	16.9*
Cc1cc(NCCCN2CCOCC2)n2c(nc3ccccc32)c1C#N	3.4	-1.4	0.4	30.8*	66.4*	64.0*
CC(C)OC(=O)CC(=O)CSc1nc2c(c(-c3cccs3)c1C#N)CCC2	-1.8	-3.4	1.2	14.8*	10.7	12.0*
Cc1cccn2c(=O)c3cc(C(=O)NCC4CCCO4)c(=N)n(C4CCCCC4)c3nc12 (stereo not given)	-2.2	-3.0	-0.5	24.8*	-52.5	-59.5
CSc1nnc(-c2cccn(Cc3cccc(Cl)c3)c2=O)o1	-1.7	-0.4	-0.5	7.6	x	x
Oc1ccc(C[C@H]2CN([C@@H](Cc3cccc(O)c3)CN3CCC[C@@H]3CN3C(=S)NC[C@@H]3Cc3ccccc3)C(=S)N2CC2CCCCC2)cc1	-4.8	-3.1	0.6	-0.7	x	x
